Results filed as inconclusive are left out. Entries that show only a call come without a potency. Activity calls are given as the source filed them. The call rests on the fitted dose curve; in most records, active means well fitted inhibition curve with a large enough effect; inconclusive means small, poorly fitted or top-dose-only effect; inactive means flat fitted curve, though single readings scatter.
What follows are molecules tested on MKL-2 (assay: qHTS assay to identify novel small-molecules to repurpose for Merkel cell carcinoma treatment (AID 1296009; further: nearly all actives have a fitted effect of over 60% in size)). Settings: MCC and control cell lines, CellTiter-Glo viability, 72 h; series mostly up to 46 µM.
Method in brief: (§1)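 Viability readout: ATP luminescence (CellTiter-Glo) after 72 hr drug exposure at 37 degree celsius. Dose-response format was 8 points for NPC and 11 points for MIPE; data normalized to in-plate controls.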
With NC[C@H]1O[C@H](O[C@@H]2[C@@H](O)[C@@H](O[C@H]3O[C@H](CO)[C@@H](O)[C@H](N)[C@@H]3O)[C@H](N)C[C@@H]2N)[C@H](O)[C@@H](O)[C@H]1O the Potency was “inactive”. In the case of CCc1cccc(CC)c1NC(=O)N1Cc2[nH]nc(NC(=O)c3ccc(N4CCN(C)CC4)cc3)c2C1, the Potency is reported as “inactive”. With CON(C)C(=O)N1N=C(c2cc(F)ccc2F)S[C@]1(CCCN)c1ccccc1 the Potency was “inactive”. With OC[C@H]1O[C@@H](O[C@H]2[C@@H](O)[C@@](O)(CO)O[C@@H]2CO)[C@H](O)[C@@H](O)[C@@H]1O the Potency was “inactive”. COc1cc(F)c(C(C)C)cc1-c1ccc(C(F)(F)F)cc1CN1C(=O)O[C@H](c2cc(C(F)(F)F)cc(C(F)(F)F)c2)[C@@H]1C was tested, and the Potency was “inactive”. C#CCN(C)CC1=Cc2ccccc2Oc2ccccc21 was tested, and the Potency was “inactive”. O=c1[nH]c(=O)n([C@H]2C[C@@H](O)[C@@H](CO)O2)cc1I was tested, and the Potency was “inactive”. In the case of CNC(=O)[C@H](CC1=CN=C2C=CCC=C12)NC(=O)[C@@H](CC(=O)NO)CC(C)C, the Potency is reported as 264 nM (active). With Cc1c(C(=O)Nc2ccc(N3C[C@@H](C)O[C@@H](C)C3)nc2)cccc1-c1ccc(OC(F)(F)F)cc1 the Potency was “inactive”. In the case of CC(C)(C)c1[nH]cnc1C=c1[nH]c(=O)c(=Cc2ccccc2)[nH]c1=O, the Potency is reported as 60.5 nM (active). Nc1ncnc2c1c(-c1cccc(OCc3ccccc3)c1)cn2C1CC(CN2CCC2)C1 (stereo unspecified) was tested, and the Potency was “inactive”. In the case of Cc1cc(C(C)Nc2ccccc2)c2nc(N3CCOCC3)cc(=O)n2c1 (stereo unspecified), the Potency is reported as “inactive”. For CSc1cccc(Nc2ncc3cc(-c4c(Cl)cccc4Cl)c(=O)n(C)c3n2)c1, the Potency was “inactive”. CO[C@H]1/C=C\O[C@@]2(C)Oc3c(C)c(O)c4c(O)c(c5c(nc6cc(C)ccn65)c4c3C2=O)NC(=O)C(C)=CC=C[C@H](C)[C@H](O)[C@@H](C)[C@@H](O)[C@@H](C)[C@H](OC(C)=O)[C@H]1C was tested, and the Potency was “inactive”. In the case of CN1CCN(c2cccc(Nc3nc4c(-c5ccc(S(C)(=O)=O)cc5)cccn4n3)c2)CC1, the Potency is reported as “inactive”. For CC(C)C[C@@H](N)[C@H](O)C(=O)N[C@H](C(=O)N[C@H](C(=O)N[C@@H](CC(=O)O)C(=O)O)C(C)C)C(C)C, the Potency was “inactive”. For C[C@@H](O[C@H]1OCCN(Cc2n[nH]c(=O)[nH]2)[C@@H]1c1ccc(F)cc1)c1cc(C(F)(F)F)cc(C(F)(F)F)c1, the Potency was “inactive”. For CC(C)(C)c1nc(-c2cccc(NS(=O)(=O)c3c(F)cccc3F)c2F)c(-c2ccnc(N)n2)s1, the Potency was “inactive”. For CNC(=O)c1cc(COc2nnc(Nc3ccc(Cl)cc3)c3ccoc23)ccn1, the Potency was “inactive”. Cc1nc(NC(=O)N2CCC[C@@H]2C(N)=O)sc1-c1csc(C(C)(C)C)n1 was tested, and the Potency was “inactive”. CC(C)[C@H](O)C(=O)N[C@@H](C)C(=O)N[C@@H]1C(=O)N(C)CCc2ccccc21 was tested, and the Potency was “inactive”. For N#CC1(c2cccc(C(=O)Nc3cc(Oc4ccc5nc(NC(=O)C6CC6)sc5n4)ccc3F)c2Cl)CC1, the Potency was “inactive”. With CCCCCOC(=O)Nc1nc(=O)n([C@@H]2O[C@H](C)[C@@H](O)C2O)cc1F (stereo partly specified) the Potency was “inactive”. O=C1Nc2ccc(I)cc2C1=Cc1cc(Br)c(O)c(Br)c1 was tested, and the Potency was “inactive”. O=S(=O)(O)c1ccc2cc(N=Nc3cc(S(=O)(=O)O)c4cccnc4c3O)ccc2c1 was tested, and the Potency was “inactive”. N#Cc1ccc(Oc2ccc3c(c2)COB3O)cc1 was tested, and the Potency was “inactive”. For COc1cc2c(cc1OC)CC(=O)N(CCCN(C)C[C@H]1Cc3cc(OC)c(OC)cc31)CC2, the Potency was “inactive”. For OC[C@H]1O[C@@H](OCCc2ccc(O)cc2)[C@H](O)[C@@H](O)[C@H]1O, the Potency was “inactive”.

These molecules were tested on NIH3T3 in the same assay as above. Settings: MCC and control cell lines, CellTiter-Glo viability, 72 h; series mostly up to 44.8 µM.
Method in brief: as §1
For CC(=O)O[C@]1(C(C)=O)CC[C@H]2[C@@H]3C=C(Cl)C4=CC(=O)[C@@H]5C[C@H]5[C@]4(C)[C@@H]3CC[C@@]21C, the Potency was “inactive”. In the case of O[C@@H](COc1cccc2ncccc12)CN1CCN(C2c3ccccc3[C@@H]3[C@H](c4ccccc42)C3(F)F)CC1 (stereo partly specified), the Potency is reported as “inactive”. For CC(C)CN(C[C@@H](O)[C@H](Cc1ccccc1)NC(=O)O[C@H]1CO[C@H]2OCC[C@H]21)S(=O)(=O)c1ccc(N)cc1, the Potency was “inactive”.

What follows are molecules tested on UISO in the same assay as above. Settings: MCC and control cell lines, CellTiter-Glo viability, 72 h; series mostly up to 46 µM.
Method in brief: as §1
NC[C@H]1O[C@H](O[C@@H]2[C@@H](O)[C@@H](O[C@H]3O[C@H](CO)[C@@H](O)[C@H](N)[C@@H]3O)[C@H](N)C[C@@H]2N)[C@H](O)[C@@H](O)[C@H]1O was tested, and the Potency was “inactive”. In the case of CCc1cccc(CC)c1NC(=O)N1Cc2[nH]nc(NC(=O)c3ccc(N4CCN(C)CC4)cc3)c2C1, the Potency is reported as “inactive”. With CON(C)C(=O)N1N=C(c2cc(F)ccc2F)S[C@]1(CCCN)c1ccccc1 the Potency was “inactive”. OC[C@H]1O[C@@H](O[C@H]2[C@@H](O)[C@@](O)(CO)O[C@@H]2CO)[C@H](O)[C@@H](O)[C@@H]1O was tested, and the Potency was “inactive”. With COc1cc(F)c(C(C)C)cc1-c1ccc(C(F)(F)F)cc1CN1C(=O)O[C@H](c2cc(C(F)(F)F)cc(C(F)(F)F)c2)[C@@H]1C the Potency was “inactive”. With CCCC1OC2C[C@@H]3[C@H]4CCC5=CC(=O)C=C[C@]5(C)[C@H]4C(O)C[C@]3(C)[C@]2(C(=O)CO)O1 (stereo partly specified) the Potency was “inactive”. With CC(C)(C)c1[nH]cnc1C=c1[nH]c(=O)c(=Cc2ccccc2)[nH]c1=O the Potency was 12.1 nM (active). With Cc1cc(C(C)Nc2ccccc2)c2nc(N3CCOCC3)cc(=O)n2c1 (stereo unspecified) the Potency was “inactive”. CO[C@H]1/C=C\O[C@@]2(C)Oc3c(C)c(O)c4c(O)c(c5c(nc6cc(C)ccn65)c4c3C2=O)NC(=O)C(C)=CC=C[C@H](C)[C@H](O)[C@@H](C)[C@@H](O)[C@@H](C)[C@H](OC(C)=O)[C@H]1C was tested, and the Potency was “inactive”. CN1CCN(c2cccc(Nc3nc4c(-c5ccc(S(C)(=O)=O)cc5)cccn4n3)c2)CC1 was tested, and the Potency was “inactive”. With CN(C(Cc1ccc(OS(=O)(=O)c2cccc3cnccc23)cc1)C(=O)N1CCN(c2ccccc2)CC1)S(=O)(=O)c1cccc2cnccc12 (stereo unspecified) the Potency was 7430 nM (active). CCC(=O)OCC(=O)[C@@]1(OC(=O)CC)[C@@H](C)C[C@@H]2[C@H]3CCC4=CC(=O)C=C[C@]4(C)[C@@]3(F)[C@@H](O)C[C@@]21C was tested, and the Potency was “inactive”. CC(C)C[C@@H](N)[C@H](O)C(=O)N[C@H](C(=O)N[C@H](C(=O)N[C@@H](CC(=O)O)C(=O)O)C(C)C)C(C)C was tested, and the Potency was “inactive”. For CN(C)N=Nc1nc[nH]c1C(N)=O, the Potency was “inactive”. For CC(C)(C)c1nc(-c2cccc(NS(=O)(=O)c3c(F)cccc3F)c2F)c(-c2ccnc(N)n2)s1, the Potency was “inactive”. CCNC(=O)CCCC=CC[C@@H]1[C@H](C=CC(O)CCc2ccccc2)[C@@H](O)C[C@@H]1O (stereo partly specified) was tested, and the Potency was “inactive”. With CC(C)[C@H](O)C(=O)N[C@@H](C)C(=O)N[C@@H]1C(=O)N(C)CCc2ccccc21 the Potency was “inactive”. For CN1CC(=O)NC1=NC(=O)Nc1cccc(Cl)c1, the Potency was “inactive”. In the case of CCCCCOC(=O)Nc1nc(=O)n([C@@H]2O[C@H](C)[C@@H](O)C2O)cc1F (stereo partly specified), the Potency is reported as “inactive”. O=S(=O)(O)c1ccc2cc(N=Nc3cc(S(=O)(=O)O)c4cccnc4c3O)ccc2c1 was tested, and the Potency was “inactive”. For CCN(CCO)CCCOc1ccc2c(Nc3cc(CC(=O)Nc4cccc(F)c4)[nH]n3)ncnc2c1, the Potency was “inactive”. N#Cc1ccc(Oc2ccc3c(c2)COB3O)cc1 was tested, and the Potency was “inactive”. In the case of CC(C)CN(C[C@@H](O)[C@H](Cc1ccccc1)NC(=O)O[C@H]1CO[C@H]2OCC[C@H]21)S(=O)(=O)c1ccc(N)cc1, the Potency is reported as “inactive”. In the case of COc1cc2c(cc1OC)CC(=O)N(CCCN(C)C[C@H]1Cc3cc(OC)c(OC)cc31)CC2, the Potency is reported as “inactive”. OC[C@H]1O[C@@H](OCCc2ccc(O)cc2)[C@H](O)[C@@H](O)[C@H]1O was tested, and the Potency was “inactive”.

From PubChem BioAssay (NCATS)
Potency means the concentration at half of the fitted maximal effect.
